Reference: PubChem BioAssay (NCATS)
Inconclusive results are not listed. Active and inactive are the calls of the source. Unless noted, calls follow the shape of the dose curve; as a rule, active = well fitted curve in the direction sought with a large enough effect; inconclusive = small, poorly fitted or top-dose-only effect, or another doubt; inactive = no such curve, though single readings can be large; an effect the other way counts as inactive or inconclusive.

What was measured:
[1] = Cellular Toxicity (caspase-3) SK-N-SH (AID 661);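 also: 0% = DMSO basal and 100% = 10 µM staurosporine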
Summary of the method: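 Luminescent Caspase-Glo 3/7 read-out after 16 hr compound exposure of SK-N-SH neuroblastoma cells at 37 °C. Signal increase normalized to DMSO (basal) and 10 uM staurosporine (100%); AC50 from Hill equation fits of qHTS concentration-response data.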

[2] = Cellular Toxicity (caspase-3) H-4-II-E (AID 663);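 also: cells exposed to compound for 16 hr before readout; 0% = DMSO basal and 100% = 100 µM tamoxifen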
Summary of the method: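 H-4-II-E rat hepatoma, 1500 cells/well, 5 hr settle at 37 °C; compound 16 hr, 37 °C, complete medium; Caspase-Glo 3/7, 20 min RT; luminescence. DMSO = 0%, 100 uM tamoxifen = 100%; Hill-equation AC50.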

[3] = Cellular Toxicity (caspase-3) Hek293 (AID 664);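 also: cells exposed to compound for 16 h at 37 °C before readout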
Summary of the method: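 Luminescent Caspase-Glo 3/7 readout (aminoluciferin release) in HEK293 cells after 16 h compound treatment, 37 °C. Normalization: DMSO = basal, 100 uM tamoxifen = 100% stimulation. Concentration-response fitted with standard Hill equation for AC50.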

[4] = Cellular Toxicity (caspase-3) N2a (AID 665);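 also: compound exposure lasted 16 h at 37 °C before readout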
Summary of the method: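 Luminescent Caspase-Glo 3/7 readout in N2a mouse neuroblastoma cells after 16 h compound exposure at 37 °C. Signal scaled to DMSO (basal) and 10 uM staurosporine (100%). Concentration-response fitted with Hill equation for AC50.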

[5] = Cellular Toxicity (caspase-3) NIH 3T3 (AID 666);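 also: 0% = DMSO basal and 100% = 100 µM tamoxifen stimulation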
Summary of the method: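 NIH 3T3, 1000 cells/well, 5 hr settle then 16 hr compound at 37°C; Caspase-Glo 3/7, 20 min RT, luminescence. DMSO = basal, 100 uM tamoxifen = 100%. Hill-equation AC50, qHTS.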

[6] = Cellular Toxicity (caspase-3) Renal Proximal Tubule (AID 667);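 also: cells exposed to compound for 16 hours at 37 °C before detection; 0% = DMSO basal and 100% = 10 µM staurosporine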
Summary of the method: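 AC50 derived by standard Hill fit of concentration-response data, normalized between DMSO basal and 10 uM staurosporine as 100% stimulation. Cells: primary rat kidney proximal tubule, 16 h treatment at 37 °C.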

[7] = Cell Viability - LYMP2-001 (AID 921);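 also: series mostly up to about 92 µM; cells exposed to compound for 24 h at 37 °C; 0% = DMSO only and full inhibition = tetraoctylammonium bromide control wells; nearly all actives have a fitted effect of over 70% in size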
Summary of the method: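 Steps: seed 2500 lymphoblastoid cells/well; 5 hr, 37 C; add compound; 24 hr, 37 C; CellTiter-Glo reagent, 30 min room temperature; read luminescence. Concentration-response modeled by Hill equation for AC50.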

[8] = MultiTox-Fluor Cytotoxicity Assay - LYMP1-001 - Dead Cells (AID 946)
Summary of the method: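 Seed 2500 LYMP1-001 cells/well, incubate 5 hr at 37 C; add compound, 16 hr at 37 C; add MultiTox-Fluor reagent, 60 min RT; read dead-cell fluorescence Ex/Em=485/520. Normalize to DMSO and 15 uM tetraoctylammonium bromide.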

[9] = MultiTox-Fluor Cytotoxicity Assay - LYMP1-001 - Live Cells (AID 947);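 also: 0% = DMSO only and full inhibition = tetraoctylammonium bromide control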
[10] = Cell Viability - LYMP1-002 - Assay at 16 hr (AID 948);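 also: 0% = DMSO alone and full effect = 92 µM tetraoctylammonium bromide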
Summary of the method: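 Seed 2500 LYMP1-002 cells per well in complete medium and hold 5 hr at 37 C. Add compound across a concentration series and incubate 16 hr at 37 C. Add CellTiter-Glo, wait 30 min at room temperature, read luminescence.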

[11] = MultiTox-Fluor Cytotoxicity Assay - LYMP1-002 - Live Cells (AID 955); also: % is scaled to controls: 0 for no effect and ±100 for the full control effect
Summary of the method: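 LYMP1-002 lymphoblastoid cells; 2500 cells/well; 16 hr compound exposure, 37 C; MultiTox-Fluor reagent 60 min RT; live-cell fluorescence Ex/Em=405/510; qHTS concentration-response, Hill-equation AC50; tetraoctylammonium bromide positive control.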

[12] = MultiTox-Fluor Cytotoxicity Assay - LYMP1-002 - Dead Cells (AID 960); also: nearly all actives have a fitted effect of over 60% in size
Summary of the method: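 Readout: fluorescence at 485/520 from cell-impermeant bis-AAF-R110 cleaved by proteases leaking from damaged cells. LYMP1-002 lymphoblastoid line, 16 hr compound treatment at 37 C, concentration-response in qHTS format; Hill-equation AC50 values.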

[13] = MultiTox-Fluor Cytotoxicity Assay - LYMP1-003 - Dead Cells (AID 961); also: nearly all actives have a fitted effect of over 70% in size
Summary of the method: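 LYMP1-003 lymphoblastoid, 2500 cells/well, 5 hr settle then 16 hr cpd at 37 C; MultiTox-Fluor reagent 60 min RT; Ex/Em 485/520 dead-cell signal; norm. DMSO = 0%, 15 uM tetraoctylammonium bromide = 100%; Hill AC50.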

[14] = MultiTox-Fluor Cytotoxicity Assay - LYMP1-003 - Live Cells (AID 962);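 also: 0% = DMSO only and full loss = 92 µM tetraoctylammonium bromide; cytotoxic hits lower the live-cell protease signal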
Summary of the method: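 Readout: live-cell fluorescence (Ex/Em=405/510) from GF-AFC cleavage after 60 min MultiTox-Fluor reagent at room temperature. Lymphoblastoid LYMP1-003 cells, 16 hr compound treatment, 37 C. Concentration-response fitted to standard Hill equation for AC50.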

[15] = Cell Viability - LYMP1-003 - Assay at 24 hr (AID 963);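 also: plate controls were DMSO only for no effect and tetraoctylammonium bromide positive control for full effect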
Summary of the method: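 CellTiter-Glo luminescence (intracellular ATP) read after 24 hr, 37 C compound exposure of 2500 LYMP1-003 human lymphoblastoid cells/well in complete medium; qHTS concentration series; AC50 via standard Hill equation.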

[16] = qHTS assay for small molecule agonists of the antioxidant response element (ARE) signaling pathway measured by Nrf2-dependant transcriptional activity (AID 720636; active = well fitted curve in the direction sought with a large enough effect in the repeat runs; an effect the other way counts as inactive or inconclusive; also: % of control where 0% means no effect)
Summary of the method: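 ARE-luc HepG2 cells carrying an Nrf2-responsive luciferase reporter, in medium with 1% dialyzed FBS, exposed to compound for 16 hr at 37 C, 5% CO2. Luminescence read 30 min after ONE-Glo addition.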

[17] = qHTS assay for small molecule antagonists of the retinoid-related orphan receptor gamma (ROR-gamma) signaling pathway - cell viability counter screen (AID 720652; active = well fitted curve in the direction sought with a large enough effect in the repeat runs; an effect the other way counts as inactive or inconclusive;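 also: CHO reporter cells with doxycycline-induced ROR-gamma expression; series mostly up to about 92 µM; compound exposure lasted 16 hr before ATP read; % is scaled to controls: 0 for no effect and ±100 for the full control effect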)
Summary of the method: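 CHO RORE-LUC/TET-ROR line, 1,000 cells/well, 37 C 5% CO2 5 hr; cpd or DMSO + doxycycline induction, 16 hr. CellTiter-Glo, 30 min RT, luminescence = ATP content.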

[18] = qHTS assay for small molecule agonists of the antioxidant response element (ARE) signaling pathway measured by Nrf2-dependant transcriptional activity - cell viability counter screen (AID 720653; active = well fitted curve in the direction sought with a large enough effect in the repeat runs; an effect the other way counts as inactive or inconclusive; also: % is scaled to controls: 0 for no effect and ±100 for the full control effect); conditions: ARE-bla HepG2 viability, CellTiter-Glo ATP luminescence, 16 h; stronger effect = lower value
Summary of the method: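 ARE-bla HepG2 cells treated with compounds for 16 h at 37C; this counter screen measures viability as intracellular ATP by CellTiter-Glo luminescence after 30 min at room temperature.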

[19] = qHTS assay for cell viability of HEK293 cells (AID 743288); conditions: ATP luminescence (CellTiter-Glo), 18 h, stronger effect = lower value; also: % is scaled to controls: 0 for no effect and ±100 for the full control effect; nearly all actives have a fitted effect of over 50% in size
Summary of the method: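 Viable-cell counts were inferred from luciferase-based ATP content in HEK293 cells seeded at 2,000/well, pre-incubated ≥5 h, then dosed with DMSO-solubilised compounds for 18 h at 37 C.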

[20] = qHTS assay for cell viability of the p53RE-bla HCT-116 cell line (AID 743292); also: % is scaled to controls: 0 for no effect and ±100 for the full control effect; nearly all actives have a fitted effect of over 55% in size
Summary of the method: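 CellSensor p53RE-bla HCT-116 cells (4,000/well) pre-incubated 5 h at 37 C, then exposed to compounds in DMSO for 16 h at 37 C. Viability read as ATP content by CellTiter-Glo luminescence after 30 min at room temperature.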

Measured: max response

CC1=CC(=O)CC(C)(C)C1(O)/C=C/C(C)=C\C(=O)O (stereo not given)
inactive: [1] | [2] | [3] | [4] | [5] | [6] | [7] | [8] | [9] | [10] | [11] | [12] | [13] | [14] | [15] | [16] | [17] | [18] 6.26% | [19] 11% | [20]

Cc1occc(=O)c1O
inactive: [1] | [2] | [3] | [4] | [5] | [6] | [7] | [8] | [9] | [10] | [11] | [12] | [13] | [14] | [15] | [16] | [17] | [18] 5.21% | [19] 0.312% | [20]
